In the library only some 7.9% were active in any assay of this set; here they are far more common.
FMDV antiviral = blocks foot and mouth disease virus. hit rate 1.2% among 410,000. FMDV antiviral cell-based qHTS. Potency, µM (top dose mostly 57.9 µM), for the others: at the highest dose activity change, negative = inhibition, usual class: inhibitors. AID 1159524; calls by dose curve; tested in HEK293T cells; note: read-out not given here; potency is the fitted concentration of half-maximal effect; nearly all actives have a fitted effect of over 45% in size
HCV inh = inhibitors of hepatitis C virus infection; Potency, µM (doses to about 41.8 µM), without a hit: at the highest dose activity change, negative = inhibition, usual class: inhibitors; hit rate 3.4% among 340,000; AID 651820; Huh7.5.1 HCVcc-Cre infection, luciferase reporter, 44 h; active = well fitted inhibition curve with a large enough effect; inconclusive = small, poorly fitted or top-dose-only effect, or another doubt; inactive = no such curve, though single readings can be large or run the other way; note: potency is the fitted concentration of half-maximal effect
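Luciferase read-out (15 sec integration) after a 15 min room-temperature substrate step quantifies HCVcc-Cre infection. Cells, 1,000 per well, had compound added 4 h post-plating, then virus at ~0.5 moi, and were cultured 44 h.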
HCMV antiviral = inhibitors of human cytomegalovirus; HFF cells, HCMV-luciferase reporter, 72 h; stronger effect = lower value; activity change, negative = inhibition, % at 57.5 µM; hit rate 4.5% among 410,000; AID 1259415; in the data active = activity change below about -60%; inconclusive = no clear call, values can overlap the other calls; inactive = above about -39%
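Human foreskin fibroblasts infected with luciferase-reporter HCMV at MOI 1 PFU/cell, compounds at two doses. Luciferase measured 72 h post infection; normalized to buffer-only basal and Salinomycin (10uM) controls.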
Marburg entry inh = Marburg virus entry inhibition; Marburg virus pseudotyped entry inhibition, cell reporter; Potency, µM (titrated, usually from 37.8 µM), for inactives: at the highest dose activity change, negative = inhibition, most hits filed as inhibitors; hit rate 1.8% among 300,000; calls by dose curve; tested in HEK293 cells; note: potency is the fitted concentration of half-maximal effect
Lassa entry inh = inhibitors of Lassa virus binding or cell entry | Lassa virus pseudotype entry inhibition, cell reporter | Potency, µM (top dose mostly 37.9 µM), inactives show top-dose activity change, negative = inhibition, usual class: inhibitors | hit rate 1.2% among 300,000 | AID 540256; calls by dose curve; tested in HEK293 cells; note: potency is the fitted concentration of half-maximal effect; nearly all actives have a fitted effect of over 50% in size
Numbers without * were called inactive; u = inconclusive; x = no result given; ! = not confirmed by another sample; [ ] = another dose, or the depositor's remark. % is set by controls: 0 for no effect and ±100 for the full control effect.

SMILES	FMDV antiviral	HCV inh	HCMV antiviral	Marburg entry inh	Lassa entry inh
COc1ccc(CCN(Cc2cccs2)S(=O)(=O)c2ccc(-n3cnnn3)cc2)cc1OC	u	11.2µM*	u	u	u
Fc1ccc(NC(=S)NC2CCN(Cc3ccccc3)CC2)cc1	-2.9%	u	-20.6	x	x
C/C(O)=c1/ccc2cccc3nc(C)nc1c23	x	u	-78.7*	-20.1%	-8.7%
CCCOc1ccc(C(=O)Nc2nonc2-c2ccc(OCC)cc2)cc1	5.6%	x	9.9	-0.1%[46.1 µM]	26.3%[46.1 µM]
Cc1cccc(Cc2nnc(CCC(=O)N(CC3CC3)CC3CCCO3)o2)c1 (stereo not given)	34.9%	22.2%	21.5	u	-1.9%[46.1 µM]
CCn1c(=NC(=O)c2cccc(N3C(=O)CCC3=O)c2)sc2c(C)ccc(OC)c21	2.4%	-9.6%	-14.6	-33.0%[46.1 µM]	u
O=C(Nc1ccc(Br)cc1)NC1CCCCCCC1	14.1%	u	-30.6	-20.2%[46.1 µM]	u
Cc1nnc(NC(=O)C2CCN(S(=O)(=O)c3cc([N+](=O)[O-])ccc3Cl)CC2)o1	-11.5%	12.8%	u	x	x
CCC(=O)NC(c1ccc(Cl)cc1Cl)c1ccc2cccnc2c1O (stereo not given)	-6.3%	2.51µM*	-102.5*	11.2µM*	u
CCN(CC)CCNc1cc(C)nc2c1C(=O)C(=O)C=C2N1CCCCC1	u	u	-98.0*	x	x
CCOC(=O)N1CCN(C(=O)c2cc3c(-c4cccc(OC)c4)nn(C)c3s2)CC1	u	8.91µM*	8.8	u	u
COc1ccc(-c2cc3ccccc3n2CC(O)CN2CCCCC2)cc1 (stereo not given)	-33.1%	-7.9%	-81.2*	x	x
CCOC(=O)c1cccc(NC(=O)CC2C(=O)N(c3ccc(C)cc3)C(=O)N2Cc2cccc(OC)c2)c1 (stereo not given)	-14.2%	x	-5.8	x	-20.3%[46.1 µM]
COc1ccccc1-n1cnc2c(c1=O)c1nc3ccccc3nc1n2-c1ccc(C)cc1	-15.3%	u	-87.1*	-2.6%	8.7%
CN(CCc1ccccn1)C(=O)CCC1CCCN(C(=O)CN2CCCCCC2)C1 (stereo not given)	-4.5%	2.5%	-21.8	1.5%[46.1 µM]	17.9%[46.1 µM]
O=S1(=O)CC(N2CC=CC2)CN1Cc1cn(Cc2ccc(F)cc2)nn1 (stereo not given)	-2.3%	x	7.3	x	x
CC(=O)Nc1cccc(Oc2nc(C(F)(F)F)nc3ccccc23)c1	-19.0%	-14.1%	-22.1	0.4%[46.1 µM]	24.2%[46.1 µM]
CCC1(C2CCN(C(=O)c3ccc4ccccc4c3)CC2)NC(=O)N(CCc2scnc2C)C1=O (stereo not given)	6.5%	x	x	x	x
C=CCN1c2ccccc2[C@]23CCC(=O)N(Cc4ccco4)C2=NC(C(=O)OC)=C(C(=O)OC)[C@H]13	x	x	x	-1.4%[14.2 µM]	x
COc1ccccc1-n1c2nc3ccccc3nc2c2c(=O)n(-c3cc(C)cc(C)c3)cnc21	u	u	-69.4*	u	5.0%
C[n+]1ccc(-c2ccccc2)c2ccccc21	u	u	-86.7*	x	x
CC1(C)CC2CC(C)(CN2S(=O)(=O)c2ccc(C(=O)Nc3cccc(S(=O)(=O)N4CCOCC4)c3)cc2)C1 (stereo not given)	u	11.2µM*	-91.5*	5.17µM*	u
CC(C)(C)N=C1NN=C(c2ccc(Cl)cc2)CS1	5.4%	10µM*	u	x	x
CCCCCn1c2c(c(=N)c3ccccc31)CCC2	0.0%	u	-96.4*	u	u
Cc1cccc(Cc2nnc(CCC(=O)N(C)C3CCOC3)o2)c1 (stereo not given)	16.6%	7.3%	-70.2*	u	2.0%[46.1 µM]
SMILES	FMDV antiviral	HCV inh	HCMV antiviral	Marburg entry inh	Lassa entry inh
CCOc1ccccc1NC(=O)C1CCCN(S(=O)(=O)c2cccs2)C1 (stereo not given)	0.0%	x	-7.7	2.5%[46.1 µM]	12.2%[46.1 µM]
Cc1ccc(-n2c(SCC(=O)c3c(N)n(C4CC4)c(=O)[nH]c3=O)nnc2N2CCOCC2)cc1	-14.7%	-3.9%	2.5	6.4%[46.1 µM]	1.0%
CN(C)CCCNc1nc(-c2ccccc2)nc2ccccc12	-15.3%	-19.8%	22.1	12.6µM*	-12.9%[46.1 µM]
CCn1c2c(c(=N)c3c1CCC3)CCCC2	-24.2%	-16.4%	-67.2*	u	16.3%[46.1 µM]
CC(NC(=O)c1ccco1)C(c1cccs1)N1CCN(c2ccc(F)cc2)CC1 (stereo not given)	x	10µM*	u	u	u
O=C(COC(=O)c1ccc(Cl)c(S(=O)(=O)N2CCCCCC2)c1)NCc1ccccc1	-26.4%	x	1.1	x	x
CC(=O)NC1CCCN(O)C(=O)/C=C(\C)CCOC(=O)C(NC(C)=O)CCCN(O)C(=O)/C=C(\C)CCOC(=O)C(NC(C)=O)CCCN(O)C(=O)/C=C(\C)CCOC1=O (stereo not given)	20µM*	-22.6%	x	x	x
Cc1cc(=O)n2c3ccccc3n(CC(O)CN3CCN(Cc4ccccc4)CC3)c2c1C#N (stereo not given)	-25.6%	u	-67.9*	x	x
CN(CC(=O)NC1CCCCC1)S(=O)(=O)c1ccc2c(c1)c(=O)n(C)c(=O)n2C	7.6%	13.4%	-1.5	x	x
CC1N(C)c2cc(NC(=O)c3ccco3)c(P(=O)(Nc3ccc([N+](=O)[O-])cc3)N3CCOCC3)cc2C1(C)C (stereo not given)	-8.2%	8.91µM*	u	u	u
CCOc1ccc(NC(=O)CN(C)C(=O)C2CC(=O)N(c3cccc(SC)c3)C2)cc1OCC (stereo not given)	-10.3%	-20.9%	-16.0	x	x
COc1ccc(NC(=O)c2c(C)oc3ccc(O)c(CN4CCCCCC4)c23)cc1	-11.4%	x	-67.3*	u	u
CCCCCCCCn1c2c(c(=N)c3ccccc31)CCC2	2.51µM*	2.82µM*	-97.0*	u	u
Fc1ccc(-c2cn3cc(Cc4ccccc4)sc3n2)cc1	12.6µM*	x	-66.2*	u	u
OC(CN1CCN(c2ccccc2)CC1)Cn1c2ccccc2c2ccccc21 (stereo not given)	u	2.5%	-14.8	13.5%[46.1 µM]	u
OC(CN1CCCCC1)Cn1c2ccc(Cl)cc2c2cc(Cl)ccc21 (stereo not given)	u	u	-15.1	10µM*	-29.3%
C=CCOc1ccc(Br)cc1/C=N/O	-27.8%	11.2µM*	-1.3	-17.8%	12.9%
CCN(CC)S(=O)(=O)c1ccc(N2CCOCC2)c(NC(=O)c2c3c(nc4ccccc24)CCC3)c1	0.0%	u	-31.1	u	-11.7%
CCN(CC)CCNC(=O)CCc1c(C)nc2c(c(C)nn2-c2ccc(C)cc2)c1C	-16.2%	3.55µM*	-92.9*	x	x
COc1cccc(O[C@H]2C=C[C@@H](c3ccccc3)O[C@H]2CO)c1	x	x	x	4.1%[14.2 µM]	x
O=C(c1ccco1)N1CCN(C(=O)c2cc(-c3ccccc3)nc3ccccc23)CC1	7.5%	-3.5%	69.1	u	u
O=C(c1cc2nc(-c3cccs3)cc(C(F)(F)Cl)n2n1)N1CCCc2ccccc21	x	7.08µM*	-86.5*	u	-3.1%
CCOC(=O)N1CCC(NC(=O)c2cc3c(-c4cccc(OC)c4)nn(C)c3s2)CC1	u	u	-19.8	-17.5%[46.1 µM]	-26.9%
N#CCSc1nc2ccccc2c2nc3ccccc3n12	u	u	-103.1*	u	2.7%
O=C(NNC(=S)NCCc1ccccc1)c1ccc(Br)s1	5.9%	22.4%	-21.0	-23.8%[46.1 µM]	11.4%[46.1 µM]
COc1ccc(N2C(=O)C(=O)N(c3ccc(OC)cc3)P2(=O)N(CCCl)CCCl)cc1	-13.8%	8.9%	-74.8*	-2.4%[46.1 µM]	-1.3%[46.1 µM]
CC(C)Oc1cccc(C(=O)Nc2nnc([C@@H]3C[C@H](O)[C@@H](CO)O3)s2)c1	13.5%	x	u	x	x
Cc1cccc(OCCCC(=O)Nc2ccc(Br)cc2)c1	-19.9%	u	37.2	11.2µM*	-3.6%
COc1ccc(NC(=S)Nc2cccc(S(=O)(=O)N3CCCCC3)c2)cc1	-4.9%	7.9%	-63.9*	u	5.4%
S=C(NCc1ccc2c(c1)OCO2)NC1CCN(Cc2ccccc2)CC1	20.8%	u	-77.9*	u	u

Bioassay records: PubChem BioAssay, National Center for Advancing Translational Sciences (NCATS)
